These results are taken from PubChem BioAssay (Tox21).

A short description of assay [1]: qHTS assay to identify aromatase inhibitors - cell viability counter screen (AID 743084).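 Note: cells stimulated with testosterone during compound exposure; nearly all actives have a fitted effect of over 55% in size.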 In general terms: Quantitative high-throughput screening tests each substance at several concentrations.
For assay [2], the target named is Aryl hydrocarbon receptor (Homo sapiens) (UniProt P35869). The assay is described as follows: qHTS assay to identify small molecule that activate the aryl hydrocarbon receptor (AhR) signaling pathway (AID 743085).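 Note: HG2L7.5c1 human HepG2 liver cells with stably integrated DRE-driven firefly reporter; series mostly up to about 70 µM; nearly all actives have a fitted effect of over 15% in size.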 The method, boiled down:
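Luminescence read-out: ONE-Glo reagent, 30 min at room temperature, in HG2L7.5c1 HepG2 reporter cells treated 24 h at 37C. Viability was measured beforehand by CellTiter-Fluor fluorescence after 30 min at 37C.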

Assay [3] is described as follows: qHTS assay to identify small molecule that activate the aryl hydrocarbon receptor (AhR) signaling pathway - cell viability counter screen (AID 743086).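 Note: HepG2 liver cells carrying the AhR DRE luciferase reporter; series mostly up to about 70 µM; nearly all actives have a fitted effect of over 45% in size.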 The method, boiled down:
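HepG2-AhR-luc (HG2L7.5c1) cells, 4000/well, treated 24 h at 37 C with compound; viability measured as CellTiter-Fluor fluorescence after 30 min in the same wells as the luciferase read.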

Assay [4] has as its target Peroxisome proliferator-activated receptor gamma (Homo sapiens) (UniProt P37231). The assay is described as follows: qHTS assay to identify small molecule agonists of the peroxisome proliferator-activated receptor gamma (PPARg) signaling pathway (AID 743094; active = well fitted activation curve with a large enough effect in the signal ratio in the repeat runs, not every such curve was filed as active; the % refers to the signal ratio). The method, boiled down:
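Compounds dissolved in DMSO were added to PPARg UAS-bla HEK293H cells for 17 h at 37C, and reporter expression was quantified by fluorescence intensity after 1 h with LiveBLAzer B/G FRET substrate.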

Assay [5] shares this target. Briefly: qHTS assay to identify small molecule antagonists of the peroxisome proliferator-activated receptor gamma (PPARg) signaling pathway (AID 743191; calls by dose curve; note: series mostly up to about 63 µM; nearly all actives have a fitted effect of over 30% in size). In a few lines: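 GeneBLAzer PPARg UAS-bla HEK293H cells, 5 h post-plating, exposed to compounds 17 h at 37C. LiveBLAzer B/G FRET substrate added for 1 h at room temperature; beta-lactamase reporter read by fluorescence intensity.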

Assay [6] is described as follows: qHTS assay to identify small molecule antagonists of the peroxisome proliferator-activated receptor gamma (PPARg) signaling pathway - cell viability counter screen (AID 743194). Note: nearly all actives have a fitted effect of over 55% in size. The conditions noted are these: Potency: co-treated with 50 nM rosiglitazone. The method, boiled down: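 Cytotoxicity counter screen in PPARg-bla HEK293H cells, same wells as reporter assay. Compounds plus 50 nM rosiglitazone (final) for 17 h at 37 C, then viability read by CellTiter-Glo luminescence.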

Assay [7] is described as follows: qHTS assay for small molecule agonists of the antioxidant response element (ARE) signaling pathway (AID 743202; active = well fitted activation curve with a large enough effect in the signal ratio in the repeat runs, not every such curve was filed as active; the % refers to the signal ratio; note: potency is the fitted concentration of half-maximal effect). In a few lines: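 Agonist mode reporter screen: HepG2 cells with ARE-controlled beta-lactamase are incubated with test compounds for 16 h at 37 C, and beta-lactamase activity is measured as fluorescence of cleaved B/G FRET substrate.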
Assay [8] in a line: qHTS assay for small molecule agonists of the antioxidant response element (ARE) signaling pathway - cell viability counter screen (AID 743203; calls by dose curve; note: nearly all actives have a fitted effect of over 55% in size). In a few lines: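 Following 16 hrs of compound treatment at 37C, HepG2 cells with an ARE-controlled beta-lactamase gene were lysed with CellTiter-Glo. Luminescence was read after 30 min at room temperature.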
Assay [9] is described as follows: qHTS assay for small molecule activators of the heat shock response signaling pathway - cell viability counter screen (AID 743209). Note: nearly all actives have a fitted effect of over 50% in size. The method, boiled down: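 Readout: CellTiter-Glo luminescence, 30 min at room temperature. System: HSE-bla HeLa cells, 1500/well, plated overnight. Treatment: compounds in DMSO, 5 h at 37 C.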
Assay [10] in a line: qHTS assay for small molecule activators of the heat shock response signaling pathway (AID 743210; active = well fitted activation curve with a large enough effect in the signal ratio in the repeat runs, with a control signal flat, not every such curve was filed as active; the % refers to the signal ratio;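 note: HeLa cells with beta-lactamase reporter driven by heat shock elements; series mostly up to about 63 µM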). In a few lines: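 Quantitative high-throughput format using an engineered HeLa line in which heat shock response elements drive beta-lactamase; after 5 h with compound, cells received a B/G FRET substrate and fluorescence was read.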
The nature of assay [11]: qHTS assay to identify small molecule agonists of the peroxisome proliferator-activated receptor delta (PPARd) signaling pathway - cell viability counter screen (AID 743211). Note: nearly all actives have a fitted effect of over 55% in size. The method, boiled down:
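Read-out: CellTiter-Glo luminescence, 30 min RT, measured in the same wells as the beta-lactamase reporter. Cells: GeneBLAzer PPAR delta UAS-bla HEK293H, 3000 cells/well, compound exposure 17 h at 37C.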

Assay [12] can be described thus: qHTS assay to identify small molecule antagonists of the peroxisome proliferator-activated receptor delta (PPARd) signaling pathway - cell viability counter screen (AID 743213). Note: nearly all actives have a fitted effect of over 50% in size. In a few lines: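 PPARd-bla HEK293H cells (3000/well) got compound plus 300 nM L165041 agonist for 17 h at 37 C. Viability in the same wells came from CellTiter-Glo luminescence after 30 min at room temperature.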

The target in assay [13] is Peroxisome proliferator-activated receptor delta (Homo sapiens) (UniProt Q03181). Briefly: qHTS assay to identify small molecule antagonists of the peroxisome proliferator-activated receptor delta (PPARd) signaling pathway (AID 743215; active = well fitted inhibition curve with a large enough effect in the signal ratio in the repeat runs, not every such curve was filed as active; the % refers to the signal ratio;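 note: cells stimulated with agonist L165041 at 300 nM final during compound exposure; series mostly up to about 62 µM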). In a few lines: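 HEK293H UAS-bla, PPARd; agonist L165041 300 nM final with cpd in DMSO; 37 C 17 h; FRET substrate, RT 2 h; fluorescence intensity.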

A short description of assay [14]: qHTS assay to identify small molecule agonists of the farnesoid-X-receptor (FXR) signaling pathway - cell viability counter screen (AID 743218). Note: nearly all actives have a fitted effect of over 45% in size. The method, boiled down:
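Parallel cytotoxicity test: compound-treated (16 h, 37 C) HEK 293T FXR-bla reporter cells were lysed with CellTiter-Glo and luminescence recorded.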

Assay [15] can be described thus: qHTS assay to identify small molecule antagonists of the farnesoid-X-receptor (FXR) signaling pathway - cell viability counter screen (AID 743221; active = well fitted cell-killing curve with a large enough effect in the repeat runs, not every such curve was filed as active; note: nearly all actives have a fitted effect of over 50% in size). In a few lines: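 HEK 293T FXR-bla cells, 5 h pre-incubation; compound + CDCA 50 uM final, 16 h, 37 C; beta-lactamase FRET read first, then CellTiter-Glo luminescence, 30 min RT.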
Assay [16] deals with Vitamin D3 receptor (Homo sapiens) (UniProt P11473). The assay is described as follows: qHTS assay to identify small molecule agonists of the vitamin D receptor (VDR) signaling pathway (AID 743222; calls by dose curve). In a few lines:
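In VDR-bla cells, compound-induced beta-lactamase expression is quantified by FRET substrate fluorescence. Treatment lasts 16 h at 37C; substrate develops 2 h at room temperature.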

For assay [17] the target is unchanged. The assay is described as follows: qHTS assay to identify small molecule antagonists of the vitamin D receptor (VDR) signaling pathway (AID 743223; active = well fitted inhibition curve with a large enough effect in the signal ratio in the repeat runs, not every such curve was filed as active; the % refers to the signal ratio). The method, boiled down: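 Beta-lactamase reporter read-out: FRET substrate fluorescence after 2 h at room temperature, following 16 h exposure of VDR-bla cells to test compound plus 3 nM (final) 1alpha,25-dihydroxyvitamin D3 agonist at 37C.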

Assay [18] deals with Peroxisome proliferator-activated receptor delta (Homo sapiens) (UniProt Q03181). The assay is described as follows: qHTS assay to identify small molecule agonists of the peroxisome proliferator-activated receptor delta (PPARd) signaling pathway (AID 743212; calls by dose curve). In a few lines:
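Quantitative high-throughput agonist screen in a HEK293H beta-lactamase reporter line under UAS control. Compounds in DMSO, at 37 C. Fluorescence read after 2 h with FRET substrate at room temperature.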

The target of assay [19] is Bile acid receptor (Homo sapiens) (UniProt Q96RI1). The assay is described as follows: qHTS assay to identify small molecule antagonists of the farnesoid-X-receptor (FXR) signaling pathway (AID 743217; active = well fitted inhibition curve with a large enough effect in the signal ratio in the repeat runs, not every such curve was filed as active; the % refers to the signal ratio). In a few lines: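 GeneBLAzer FXR-UAS-bla HEK 293T, CDCA-stimulated (50 uM final). Compound treatment 16 h, 37 °C. Detection: beta-lactamase cleavage of B/G FRET substrate, fluorescence.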

The target is the same in assay [20]. Briefly: qHTS assay to identify small molecule agonists of the farnesoid-X-receptor (FXR) signaling pathway (AID 743220; active = well fitted activation curve with a large enough effect in the signal ratio in the repeat runs, not every such curve was filed as active; the % refers to the signal ratio). The method, boiled down: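 Beta-lactamase reporter under UAS control in GeneBLAzer FXR HEK 293T cells (5000/well) measured with LiveBLAzer FRET substrate after 2 h at room temperature. Compound exposure lasted 16 h at 37C.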

Molecules are shown by their SMILES. Records with an inconclusive call do not appear. Activity calls are given as the source filed them. Unless noted, calls come from the whole dose curve; as a rule, active = well fitted curve in the direction sought with a large enough effect in the repeat runs; inconclusive = weak or mixed curves; inactive = no such curve, though single readings can be large; an effect the other way counts as inactive or inconclusive.

Aryl hydrocarbon receptor (Homo sapiens), sequence (P35869 whole entry, looked up): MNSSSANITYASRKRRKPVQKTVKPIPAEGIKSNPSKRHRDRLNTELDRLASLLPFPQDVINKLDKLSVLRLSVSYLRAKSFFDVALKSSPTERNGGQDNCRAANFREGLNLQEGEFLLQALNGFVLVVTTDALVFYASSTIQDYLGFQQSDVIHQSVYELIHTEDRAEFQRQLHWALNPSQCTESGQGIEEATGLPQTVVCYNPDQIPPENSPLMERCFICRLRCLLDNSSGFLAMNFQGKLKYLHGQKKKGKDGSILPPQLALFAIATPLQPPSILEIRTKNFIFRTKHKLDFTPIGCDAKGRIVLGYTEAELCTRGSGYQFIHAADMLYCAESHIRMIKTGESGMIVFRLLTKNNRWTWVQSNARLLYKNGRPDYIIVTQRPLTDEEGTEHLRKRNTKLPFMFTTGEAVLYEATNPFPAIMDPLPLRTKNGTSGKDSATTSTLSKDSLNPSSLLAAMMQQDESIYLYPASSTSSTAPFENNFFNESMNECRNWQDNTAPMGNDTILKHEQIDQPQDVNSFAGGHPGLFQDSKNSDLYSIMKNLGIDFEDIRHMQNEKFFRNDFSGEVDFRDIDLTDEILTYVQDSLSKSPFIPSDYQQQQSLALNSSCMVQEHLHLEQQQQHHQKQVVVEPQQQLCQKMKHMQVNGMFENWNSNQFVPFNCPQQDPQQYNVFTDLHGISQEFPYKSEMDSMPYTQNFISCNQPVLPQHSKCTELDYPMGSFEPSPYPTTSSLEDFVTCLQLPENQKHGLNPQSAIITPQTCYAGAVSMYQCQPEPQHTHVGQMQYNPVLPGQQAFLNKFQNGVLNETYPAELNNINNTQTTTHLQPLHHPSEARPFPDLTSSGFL
Peroxisome proliferator-activated receptor gamma (Homo sapiens), sequence (P37231 whole entry, looked up): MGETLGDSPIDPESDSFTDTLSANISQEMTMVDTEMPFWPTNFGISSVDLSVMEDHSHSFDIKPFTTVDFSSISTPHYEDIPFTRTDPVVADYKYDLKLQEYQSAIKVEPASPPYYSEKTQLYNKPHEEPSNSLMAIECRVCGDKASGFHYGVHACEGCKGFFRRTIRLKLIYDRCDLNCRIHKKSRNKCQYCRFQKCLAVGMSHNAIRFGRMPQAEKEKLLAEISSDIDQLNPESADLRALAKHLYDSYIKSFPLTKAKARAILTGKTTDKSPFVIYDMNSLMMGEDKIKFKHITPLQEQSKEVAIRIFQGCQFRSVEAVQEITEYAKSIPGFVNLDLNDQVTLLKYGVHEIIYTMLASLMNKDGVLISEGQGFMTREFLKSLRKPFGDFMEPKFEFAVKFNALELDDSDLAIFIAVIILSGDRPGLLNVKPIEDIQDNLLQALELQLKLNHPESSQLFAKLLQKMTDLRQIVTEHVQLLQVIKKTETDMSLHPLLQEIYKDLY
Vitamin D3 receptor (Homo sapiens), sequence (P11473 whole entry, looked up): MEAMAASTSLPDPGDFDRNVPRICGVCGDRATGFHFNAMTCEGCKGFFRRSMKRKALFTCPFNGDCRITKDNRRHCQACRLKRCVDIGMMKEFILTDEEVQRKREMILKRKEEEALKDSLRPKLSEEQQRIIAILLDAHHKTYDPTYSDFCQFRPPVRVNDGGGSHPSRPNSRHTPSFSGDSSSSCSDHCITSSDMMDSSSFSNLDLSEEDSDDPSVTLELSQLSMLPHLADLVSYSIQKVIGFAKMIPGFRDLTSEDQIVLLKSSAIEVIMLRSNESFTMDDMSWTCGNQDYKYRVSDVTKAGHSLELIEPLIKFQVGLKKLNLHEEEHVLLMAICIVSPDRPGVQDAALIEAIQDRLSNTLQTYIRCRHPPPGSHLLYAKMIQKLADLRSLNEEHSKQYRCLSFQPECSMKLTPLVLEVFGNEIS
Bile acid receptor (Homo sapiens), sequence (Q96RI1 whole entry, looked up): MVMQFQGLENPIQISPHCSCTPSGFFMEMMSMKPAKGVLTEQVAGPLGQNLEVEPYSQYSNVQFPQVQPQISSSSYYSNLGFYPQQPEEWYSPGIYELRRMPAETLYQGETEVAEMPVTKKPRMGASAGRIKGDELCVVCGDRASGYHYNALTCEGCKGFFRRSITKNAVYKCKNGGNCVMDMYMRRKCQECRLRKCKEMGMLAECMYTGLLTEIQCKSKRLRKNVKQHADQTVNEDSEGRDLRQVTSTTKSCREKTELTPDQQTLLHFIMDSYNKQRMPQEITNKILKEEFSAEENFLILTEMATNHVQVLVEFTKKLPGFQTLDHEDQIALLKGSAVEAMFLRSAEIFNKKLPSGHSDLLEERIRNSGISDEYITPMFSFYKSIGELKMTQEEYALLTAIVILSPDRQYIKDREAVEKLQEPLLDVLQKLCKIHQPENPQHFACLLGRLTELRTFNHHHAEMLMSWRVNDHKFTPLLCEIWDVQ
Peroxisome proliferator-activated receptor delta (Homo sapiens), sequence (Q03181 whole entry, looked up): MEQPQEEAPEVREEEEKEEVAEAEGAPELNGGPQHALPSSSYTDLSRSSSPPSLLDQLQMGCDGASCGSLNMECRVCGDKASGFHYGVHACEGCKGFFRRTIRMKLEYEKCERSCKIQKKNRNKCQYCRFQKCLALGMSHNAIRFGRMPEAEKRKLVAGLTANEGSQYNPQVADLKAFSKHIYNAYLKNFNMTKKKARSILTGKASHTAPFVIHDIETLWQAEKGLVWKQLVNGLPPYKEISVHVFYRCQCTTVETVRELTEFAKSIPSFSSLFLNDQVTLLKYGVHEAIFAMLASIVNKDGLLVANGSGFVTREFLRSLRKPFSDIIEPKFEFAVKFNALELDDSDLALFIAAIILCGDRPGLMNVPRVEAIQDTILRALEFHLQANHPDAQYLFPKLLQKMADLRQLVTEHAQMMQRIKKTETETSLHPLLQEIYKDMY

As for `c1cc2c(c(N3CCNCC3)c1)OCCO2`, the Potency result in assay [1], in assay [2], in assay [5], in assay [6], in assay [7] and in assay [8] was “inactive” in each case. Also, the Potency entry in assay [9], in assay [11] and in assay [14] was “inactive” in each case. For the same molecule, the molecule was called inactive in assay [3], in assay [4], in assay [10], in [12], in assay [13] and in assay [15]. In addition, the call in [16] and in assay [17] was inactive.

With `CCN(CC)C(C)C(=O)c1ccccc1` (stereo not drawn), the Potency result in [1], in assay [2], in assay [5], in [6], in assay [7] and in assay [8] was “inactive” in each case. For the same molecule, the Potency entry in [9], in assay [11] and in assay [14] was “inactive” throughout. Also, the molecule was called inactive in assay [3], in [4], in assay [10], in assay [18] and in assay [15].

On to `ClCC(Cl)(Cl)Cl`, for which the Potency entry in assay [1], in [2], in assay [5], in assay [6], in assay [8] and in assay [9] was “inactive” each time. The Potency result in [11] and in assay [19] was “inactive” throughout. Besides, the molecule was called inactive in [3], in [4], in assay [10], in assay [18], in [12] and in [15]. The outcome in [16] and in assay [17] was inactive.

Consider `CN1CCN(C(=O)O[C@H]2c3nccnc3C(=O)N2c2ccc(Cl)cn2)CC1`, for which the Potency result in assay [1], in assay [2], in assay [5], in assay [6], in assay [8] and in [9] was “inactive” each time. The Potency result in [11], in assay [19] and in assay [14] was “inactive” each time. Also, the call in [3], in [4], in [10], in assay [12], in assay [20] and in [15] was inactive. For the same molecule, the molecule was classed as inactive in assay [16] and in assay [17].

As to `C[N+](=O)[O-]`, the Potency result in [1], in [2], in [5], in assay [6], in assay [8] and in assay [9] was “inactive” throughout. Besides, the Potency result in assay [11] and in assay [14] was “inactive” throughout. Also, the molecule was called inactive in [3], in [4], in assay [10], in assay [18], in assay [12] and in assay [13]. For the same molecule, the result in assay [15], in assay [16] and in assay [17] was inactive.

Consider `O=C1c2ccccc2C(=O)c2ccccc21`, for which the Potency result in [1], in [2], in assay [5], in [6], in [7] and in assay [8] was “inactive” throughout. For the same molecule, the Potency result in assay [9], in assay [11] and in [14] was “inactive” throughout. Besides, the molecule was called inactive in assay [3], in [4], in assay [10], in assay [18], in assay [12] and in [13]. The molecule was classed as inactive in [15], in assay [16] and in [17].

For `NC(=O)c1cc([N+](=O)[O-])cc([N+](=O)[O-])c1`, the Potency entry in assay [1], in assay [2], in [5], in [6], in [8] and in [11] was “inactive” throughout. The Potency entry in [14] was “inactive”. Moreover, the molecule was called inactive in assay [3], in assay [4], in assay [10], in assay [12], in [15] and in assay [16]. In assay [17], the molecule was called inactive. In addition, the Potency in assay [7] was 23.7 µM (active).

As for `O=C(O)c1cccc(Cl)c1`, the Potency entry in [1], in [2], in assay [5], in assay [6], in assay [8] and in assay [9] was “inactive” throughout. Also, the Potency result in assay [11], in assay [19] and in assay [14] was “inactive” throughout. The result in assay [3], in assay [4], in [10], in [18], in assay [12] and in assay [13] was inactive. In addition, the result in [15], in assay [16] and in [17] was inactive.

Consider `CCCCN(CCCCO)N=O`, for which the Potency result in assay [1], in [2], in [5], in [6], in [7] and in assay [9] was “inactive” throughout. Besides, the Potency result in assay [11] and in assay [14] was “inactive” in each case. Further, the result in assay [3], in assay [4], in assay [10], in assay [12], in [13] and in assay [15] was inactive. For the same molecule, the result in [16] and in [17] was inactive.
